# Data as given in PubChem BioAssay (NCI).
# The panel holds about 79,000 compounds, 15% with a hit somewhere; the sample as a whole holds those more often. Values without a mark were called inactive. Active and inactive are the calls of the source. Rule as the data show it: active = growth inhibition above about 70%; inactive = the rest.
# Experiment: NCI Yeast Anticancer Drug Screen. Data for the mlh1 rad18 strain (AID 175)
# Details: S. cerevisiae mlh1 rad18 strain growth inhibition; at 5.0 µM (retest, dose inferred, filed as 0.5); hits give high values
# How it was run: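 Test agents were incubated with a yeast strain of defined genotype (DNA damage repair defect). Inhibition of growth was derived by comparison with vehicle-exposed cultures.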
row,SMILES,growth inhibition
1,O=C(c1ccc(Br)cc1)C1C(c2ccccc2)N1C1CCCCC1 (stereo not drawn),-2%
2,Cc1cccc2cc3ccccc3c[n+]12,14%
3,Cc1ccc(P(=O)(c2ccc(C)cc2)c2ccc(C)cc2)cc1.Cc1ccc(P(=O)(c2ccc(C)cc2)c2ccc(C)cc2)cc1.[Cl][Sn]([Cl])([Cl])[Cl],3%
4,c1ccc(P(CCP(c2ccccc2)c2ccccc2)CCP(c2ccccc2)c2ccccc2)cc1,95% (active)
5,O=[N+]([O-])c1cc2c([N+](=O)[O-])cccc2o1,74% (active)
6,O=C1CCC[N]1[Hg][N]1CCCC1=O,33%
7,Oc1c(Cl)c(Cl)c(Cl)c(Cl)c1Cl.[Cu+2],15%
8,ClCCN(CCCl)c1ccc(C=NCCCCN=Cc2ccc(N(CCCl)CCCl)cc2)cc1,63%
9,CC(C(=O)C1CCCCC1)[n+]1ccccc1 (stereo not drawn),-4%
10,CN(C)CC1CCCCC1=O (stereo not drawn),-131%
11,CSc1nncc(=O)[nH]1.[Hg],99% (active)
12,CNC(=O)N1CN(c2ccccc2)C2(CCN(CCCC(=O)c3ccc(F)cc3)CC2)C1=O,-20%
13,O=C(OCc1ccccc1)C(C(Cl)c1ccccc1)N(Cc1ccccc1)Cc1ccccc1 (stereo not drawn),-1%
14,O=C1C=C(Cl)C(=O)C=C1Cl,11%
15,CC(=O)[O][Hg][c]1ccccc1N,22%
16,CCOP(=O)(Cc1cccc2ccccc12)OCC,17%
17,Nc1c(Cl)cccc1C(=O)O,2%
18,CC(=O)O[C@H]1CC[C@H]2[C@@H]3CCC4=CC(=O)CC[C@@H]4[C@H]3CC[C@]12C,0%
19,C1CC[N-]CC1.CC(=N\O)/C(C)=N/O.CC(=N\O)/C(C)=N/O.OC1[CH-]CCCC1.[Co+2],17%
20,c1ccc(C(C(=Nc2ccc(Cc3ccc(N=C(C(c4ccccc4)c4ccccc4)N4CC4)cc3)cc2)N2CC2)c2ccccc2)cc1,11%

row,SMILES,growth inhibition
1,CCN(Cc1ccccc1)CC(O)c1ccc(Cl)c(Cl)c1 (stereo not drawn),-1%
2,CC(=O)OC1C(O)C(C)OC(OC2C(OC(=O)C3CCC4C(C3)OC3(CC(OC(=O)/C=C/c5ccccc5)C(C)CO3)C43CO3)OC(C)C(O)C2OC(C)=O)C1O (stereo not drawn),-1%
3,CCCCC(CC)CNP(=S)(NCC(CC)CCCC)NCC(CC)CCCC (stereo not drawn),-5%
4,Oc1c(-c2ccccc2)cc(-[n+]2c(-c3ccccc3)cc(-c3ccccc3)cc2-c2ccccc2)cc1-c1ccccc1,98% (active)
5,Cc1ccc([C@H]2N[C@@H]2c2ccccn2)cc1,-5%
6,CC[CH2][Sn]([CH2]CC)([CH2]CC)[CH2]CCBr,99% (active)
7,O=[N+]([O-])c1cc(S(=O)(=O)F)ccc1S,-103%
8,CCCCN(CCCC)CCc1ccc(OC(=O)c2ccc(N)cc2)cc1,32%
9,Cc1ccc(C(=O)OC(C(=O)O)C(OC(=O)c2ccc(C)cc2)C(=O)O)cc1 (stereo not drawn) (tested in a mixture with another compound),19%
10,N#C[S-].[Ce+3].c1ccc(-c2ccccn2)nc1.c1ccc(-c2ccccn2)nc1.c1ccc(-c2ccccn2)nc1,63%
11,Nc1nc(N)c(-c2ccc(Cl)c(Cl)c2)c(CCc2ccc(CNC(=O)c3ccc(S(=O)(=O)F)cc3)cc2)n1,22%
12,CC1C2C=CC1C(c1c3ccc(=O)c(O)c-3oc3c(O)c(O)ccc13)C2C(=O)O (stereo not drawn),7%
13,O=C(O)CN(CCN(CC(=O)O)CC(=O)O)CC(=O)O,6%
14,O=S(=O)(F)c1ccc(Cl)cc1C[P+](c1ccccc1)(c1ccccc1)c1ccccc1,20%
15,Oc1ccc2ccccc2c1O,20%
16,COC1=[C]([Hg][Br])C(OC)OC1OC (stereo not drawn),99% (active)
17,Nc1nc(CCl)cs1,-2%
18,CCC(C)N1CN(c2ccccc2)C2(CCN(CCCC3(c4ccc(F)cc4)OCCO3)CC2)C1=O (stereo not drawn),-3%
19,COc1ccc(NP(=S)(Nc2ccc(OC)cc2)c2ccccc2)cc1,5%

# Same assay, conditions: S. cerevisiae mlh1 rad18 strain growth inhibition; at 50.0 µM (retest, dose inferred, filed as 5.0); hits give high values
row,SMILES,growth inhibition
1,O=C(c1ccc(Br)cc1)C1C(c2ccccc2)N1C1CCCCC1 (stereo not drawn),86% (active)
2,Cc1cccc2cc3ccccc3c[n+]12,89% (active)
3,Cc1ccc(P(=O)(c2ccc(C)cc2)c2ccc(C)cc2)cc1.Cc1ccc(P(=O)(c2ccc(C)cc2)c2ccc(C)cc2)cc1.[Cl][Sn]([Cl])([Cl])[Cl],1%
4,c1ccc(P(CCP(c2ccccc2)c2ccccc2)CCP(c2ccccc2)c2ccccc2)cc1,95% (active)
5,O=[N+]([O-])c1cc2c([N+](=O)[O-])cccc2o1,99% (active)
6,O=C1CCC[N]1[Hg][N]1CCCC1=O,51%
7,Oc1c(Cl)c(Cl)c(Cl)c(Cl)c1Cl.[Cu+2],96% (active)
8,ClCCN(CCCl)c1ccc(C=NCCCCN=Cc2ccc(N(CCCl)CCCl)cc2)cc1,95% (active)
9,CC(C(=O)C1CCCCC1)[n+]1ccccc1 (stereo not drawn),-6%
10,CN(C)CC1CCCCC1=O (stereo not drawn),-38%
11,CSc1nncc(=O)[nH]1.[Hg],99% (active)
12,CNC(=O)N1CN(c2ccccc2)C2(CCN(CCCC(=O)c3ccc(F)cc3)CC2)C1=O,39%
13,O=C(OCc1ccccc1)C(C(Cl)c1ccccc1)N(Cc1ccccc1)Cc1ccccc1 (stereo not drawn),56%
14,O=C1C=C(Cl)C(=O)C=C1Cl,99% (active)
15,CC(=O)[O][Hg][c]1ccccc1N,35%
16,CCOP(=O)(Cc1cccc2ccccc12)OCC,29%
17,Nc1c(Cl)cccc1C(=O)O,5%
18,CC(=O)O[C@H]1CC[C@H]2[C@@H]3CCC4=CC(=O)CC[C@@H]4[C@H]3CC[C@]12C,89% (active)
19,C1CC[N-]CC1.CC(=N\O)/C(C)=N/O.CC(=N\O)/C(C)=N/O.OC1[CH-]CCCC1.[Co+2],35%
20,c1ccc(C(C(=Nc2ccc(Cc3ccc(N=C(C(c4ccccc4)c4ccccc4)N4CC4)cc3)cc2)N2CC2)c2ccccc2)cc1,71% (active)

row,SMILES,growth inhibition
1,CCN(Cc1ccccc1)CC(O)c1ccc(Cl)c(Cl)c1 (stereo not drawn),99% (active)
2,CC(=O)OC1C(O)C(C)OC(OC2C(OC(=O)C3CCC4C(C3)OC3(CC(OC(=O)/C=C/c5ccccc5)C(C)CO3)C43CO3)OC(C)C(O)C2OC(C)=O)C1O (stereo not drawn),97% (active)
3,CCCCC(CC)CNP(=S)(NCC(CC)CCCC)NCC(CC)CCCC (stereo not drawn),33%
4,Oc1c(-c2ccccc2)cc(-[n+]2c(-c3ccccc3)cc(-c3ccccc3)cc2-c2ccccc2)cc1-c1ccccc1,99% (active)
5,Cc1ccc([C@H]2N[C@@H]2c2ccccn2)cc1,-10%
6,CC[CH2][Sn]([CH2]CC)([CH2]CC)[CH2]CCBr,99% (active)
7,O=[N+]([O-])c1cc(S(=O)(=O)F)ccc1S,92% (active)
8,CCCCN(CCCC)CCc1ccc(OC(=O)c2ccc(N)cc2)cc1,78% (active)
9,Cc1ccc(C(=O)OC(C(=O)O)C(OC(=O)c2ccc(C)cc2)C(=O)O)cc1 (stereo not drawn) (tested in a mixture with another compound),86% (active)
10,N#C[S-].[Ce+3].c1ccc(-c2ccccn2)nc1.c1ccc(-c2ccccn2)nc1.c1ccc(-c2ccccn2)nc1,98% (active)
11,Nc1nc(N)c(-c2ccc(Cl)c(Cl)c2)c(CCc2ccc(CNC(=O)c3ccc(S(=O)(=O)F)cc3)cc2)n1,96% (active)
12,CC1C2C=CC1C(c1c3ccc(=O)c(O)c-3oc3c(O)c(O)ccc13)C2C(=O)O (stereo not drawn),35%
13,O=C(O)CN(CCN(CC(=O)O)CC(=O)O)CC(=O)O,70% (active)
14,O=S(=O)(F)c1ccc(Cl)cc1C[P+](c1ccccc1)(c1ccccc1)c1ccccc1,86% (active)
15,Oc1ccc2ccccc2c1O,92% (active)
16,COC1=[C]([Hg][Br])C(OC)OC1OC (stereo not drawn),99% (active)
17,Nc1nc(CCl)cs1,-6%
18,CCC(C)N1CN(c2ccccc2)C2(CCN(CCCC3(c4ccc(F)cc4)OCCO3)CC2)C1=O (stereo not drawn),96% (active)
19,COc1ccc(NP(=S)(Nc2ccc(OC)cc2)c2ccccc2)cc1,58%
